Assay [1] is described as follows: ATG_NFI_CIS: Attagene CIS-FACTORIAL HepG2 Assay for human Nuclear Factor I (NFI) (AID 2282989). Conditions: HepG2 cis-regulatory reporter, NFI response element transcription; actives raise or lower the signal. The method, boiled down: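 Cells: human liver HepG2, transiently transfected with promoter-regulated reporter transcription units. Exposure 24 h. Detection: fluorescent RT-PCR products separated by capillary electrophoresis, normalised to DMSO negative control.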

Assay [2] has as its target Myc proto-oncogene protein (Homo sapiens) (UniProt P01106). The assay is described as follows: ATG_Myc_CIS: Attagene CIS-FACTORIAL HepG2 Assay for human Myelocytomatosis (Myc) Proto-Oncogene Transcription Factor (AID 2282990). The conditions noted are these: HepG2, Attagene cis-reporter transcription factor activity; actives raise or lower the signal. A digest of the protocol: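 Multiplexed cis-reporter transcription in HepG2 cells after 24 h chemical treatment. Reporter mRNA measured by RT-PCR and capillary electrophoresis fluorescence; activity fitted bidirectionally against DMSO control.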

Assay [3] can be described thus: ATG_NF_kB_CIS: Attagene CIS-FACTORIAL HepG2 Assay for human Nuclear Factor Kappa B (NF-kB) (AID 2282991). The conditions noted are these: HepG2 Attagene cis-factorial NF-kB reporter mRNA; actives raise or lower the signal. A digest of the protocol: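 HepG2 cells transiently transfected with multiplexed cis-element reporter units measuring endogenous transcription factor activity; reporter mRNA read 24 h after dosing by RT-PCR, fluorescent labelling, HpaI digestion and capillary electrophoresis. Bidirectional fit against DMSO baseline.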

Assay [4] in a line: ATG_NRF2_ARE_CIS: Attagene CIS-FACTORIAL HepG2 Assay for human Nuclear Factor Erythroid 2 Related Factor 2 (NFR2) response to Antioxidant Response Elements (ARE) (AID 2282992). Conditions: HepG2 Attagene ARE/NRF2 reporter, transcription factor activity; actives raise or lower the signal. A digest of the protocol:
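Using transiently transfected HepG2 cells exposed for 24 h, reporter mRNA levels were determined by RT-PCR with fluorescent primer extension and capillary electrophoresis, analysed for gain or loss of signal against DMSO.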

The nature of assay [5]: ATG_Oct_MLP_CIS: Attagene CIS-FACTORIAL HepG2 Assay for human Octamer-Binding Transcription Factor (Oct) (AID 2282993). Conditions: HepG2 Attagene cis-factorial Oct reporter, mRNA; actives raise or lower the signal. A digest of the protocol:
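HepG2, transient MRTU transfection, cis promoter elements; 24 h dosing; RT-PCR/CE fluorescence read-out of reporter mRNA; fit both directions vs DMSO.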

The target in assay [6] is Cellular tumor antigen p53 (Homo sapiens) (UniProt P04637). Briefly: ATG_p53_CIS: Attagene CIS-FACTORIAL HepG2 Assay for human p53 Transcription Factor (AID 2282994). Conditions: HepG2 p53 cis-element reporter, Attagene mRNA; actives raise or lower the signal. A digest of the protocol: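 In HepG2 cells, reporter transcription units under cis-regulatory promoters were transiently introduced. Following 24 h treatment, RNA was processed to labelled, digested cDNA fragments read by capillary electrophoresis; fitting was bidirectional versus DMSO.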
Cellular tumor antigen p53 (Homo sapiens), sequence (P04637 whole entry, looked up, the tested form may be a part): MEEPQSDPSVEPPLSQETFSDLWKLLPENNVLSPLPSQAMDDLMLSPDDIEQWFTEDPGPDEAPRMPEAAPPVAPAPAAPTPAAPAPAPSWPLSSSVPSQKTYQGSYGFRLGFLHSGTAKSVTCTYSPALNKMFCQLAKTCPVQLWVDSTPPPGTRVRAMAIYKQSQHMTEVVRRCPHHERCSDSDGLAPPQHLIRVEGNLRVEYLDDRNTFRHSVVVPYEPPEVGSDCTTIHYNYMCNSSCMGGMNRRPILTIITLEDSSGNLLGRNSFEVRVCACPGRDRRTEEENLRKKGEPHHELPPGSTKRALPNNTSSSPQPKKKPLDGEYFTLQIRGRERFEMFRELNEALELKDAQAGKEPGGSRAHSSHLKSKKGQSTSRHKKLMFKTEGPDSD

Assay [7] addresses human Peroxisome Proliferator-activated Receptor alpha (PPARa), PPARA (gene 5465) (UniProt Q07869). Briefly: ATG_PPARa_TRANS: Attagene TRANS-FACTORIAL HepG2 Assay for human Peroxisome Proliferator-activated Receptor alpha (PPARa) (AID 2283001; active means hit-call score of the fitted dose curve at least 0.9, where 1 is the maximum;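 on AC50: potency for gain of reporter signal over DMSO so agonist or activator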). A digest of the protocol:
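Exposure: 24 h, transiently transfected HepG2 cells. Endpoint: GAL4-UAS reporter mRNA, RT-PCR with capillary electrophoresis fluorescence. Baseline: DMSO; increases fitted.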

In assay [8] the target is Peroxisome proliferator-activated receptor gamma (Homo sapiens) (UniProt P37231). The assay is described as follows: ATG_PPARg_TRANS: Attagene TRANS-FACTORIAL HepG2 Assay for human Peroxisome Proliferator-activated Receptor-gamma (PPARg) (AID 2283007; active means hit-call score of the fitted dose curve at least 0.9, where 1 is the maximum). The method, boiled down:
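HepG2 cells transiently transfected with multiplexed GAL4-UAS reporter units and exogenous chimeric NR-Gal4 proteins; reporter mRNA quantified after 24 h compound exposure by RT-PCR, fluorescent labelling, HpaI digestion and capillary electrophoresis; gain-of-signal fitted versus DMSO baseline.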

Assay [9] concerns the target Nuclear receptor subfamily 1 group I member 2 (Homo sapiens) (UniProt O75469). Briefly: ATG_PXR_TRANS: Attagene TRANS-FACTORIAL HepG2 Assay for human Pregnane X Receptor (PXR) (AID 2283008; active means hit-call score of the fitted dose curve at least 0.9, where 1 is the maximum). The method, boiled down: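 Multiplexed TRANS reporter panel in HepG2; this component tracks PXR-Gal4-driven reporter mRNA after 24 h dosing, measured by RT-PCR with capillary electrophoresis fluorescence, fitted against DMSO.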

Assay [10] deals with human RAR-related Orphan Receptor beta (RORb), RORB (gene 6096) (UniProt Q92753). Briefly: ATG_RORb_TRANS: Attagene TRANS-FACTORIAL HepG2 Assay for human RAR-related Orphan Receptor beta (RORb) (AID 2283010; active means hit-call score of the fitted dose curve at least 0.9, where 1 is the maximum). A digest of the protocol:
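Multiplexed transcription-factor reporter assay: HepG2 cells transiently carrying NR-Gal4/GAL4-UAS constructs, 24 h treatment, mRNA quantified by RT-PCR plus capillary electrophoresis fluorescence; activity scored as induction over DMSO.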

Assay [11] concerns the target human RAR-related Orphan Receptor gamma (RORg), RORC (gene 6097) (UniProt P51449). Briefly: ATG_RORg_TRANS: Attagene TRANS-FACTORIAL HepG2 Assay for human RAR-related Orphan Receptor gamma (RORg) (AID 2283011; active means hit-call score of the fitted dose curve at least 0.9, where 1 is the maximum). The method, boiled down: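 Reporter transcripts from a transfected RORg-GAL4 chimera in HepG2 cells were quantified 24 h after dosing by RT-PCR, 6-FAM labelling, HpaI digestion and capillary electrophoresis; increases over DMSO baseline were fitted.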

Assay [12] is described as follows: BSK_3C_uPAR: BioMAP Diversity Plus: 3C Assay for Urokinase-type plasminogen activator receptor (uPAR) Biomarker Activity (AID 2282998). Conditions: BioMAP 3C HUVEC, uPAR biomarker ELISA; actives raise or lower the signal. The method, boiled down: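 A multiplexed primary-cell system built on human umbilical vein endothelium was used, with chemical present for 24 h before reading. Cell-surface uPAR was detected by ELISA; signal change in either direction counted against DMSO.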
(An ELISA detects its analyte on a solid surface through an enzyme-linked reagent.)

A short description of assay [13]: BSK_3C_VCAM1: BioMAP Diversity Plus: 3C Assay for Vascular cell adhesion molecule 1 (VCAM1) Biomarker Activity (AID 2282999). Conditions: BioMAP 3C HUVEC, VCAM1 ELISA, cytokine-stimulated; actives raise or lower the signal. The method, boiled down: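 Vascular primary endothelium (human umbilical vein) was exposed to chemicals and assayed 24 h later. VCAM-1 levels came from ELISA, with DMSO serving as baseline for bidirectional fitting.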

The nature of assay [14]: BSK_4H_Eotaxin3: BioMAP Diversity Plus: 4H Assay for Eotaxin 3 Biomarker Activity (AID 2283000).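 Further: CCL26 protein level quantified by ELISA in parallel with SRB cytotoxicity check.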 The conditions noted are these: primary human endothelial cells (HUVEC); actives raise or lower the signal. A digest of the protocol: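 Human umbilical vein endothelial cells (BSK_4H system) dosed with test chemical; Eotaxin-3 (CCL26) measured by ELISA 24 h after dosing. Bidirectional curve fitting relative to DMSO negative control as baseline.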

Assay [15] concerns the target human Peroxisome Proliferator-activated Receptor delta (PPARd), PPARD (gene 5467) (UniProt Q03181). Briefly: ATG_PPARd_TRANS: Attagene TRANS-FACTORIAL HepG2 Assay for human Peroxisome Proliferator-activated Receptor delta (PPARd) (AID 2283002; active means hit-call score of the fitted dose curve at least 0.9, where 1 is the maximum). The method, boiled down: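 Multiplexed trans-activation format: HepG2 liver cells expressing exogenous NR-Gal4 chimeras and GAL4-UAS reporters were exposed for 24 h. Reporter mRNA was detected by RT-PCR with capillary electrophoresis fluorescence; activity fitted as gain of signal relative to DMSO.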

Read-out in assay [16]: Intercellular Adhesion Molecule 1 (ICAM1), ICAM1 (gene 3383)
Briefly: BSK_3C_ICAM1: BioMAP Diversity Plus: 3C Assay for Intercellular Adhesion Molecule 1 (ICAM1) Biomarker Activity (AID 2283003). Conditions: primary human endothelial cells (HUVEC); actives raise or lower the signal. A digest of the protocol: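 Using DMSO as baseline, bidirectional curve fitting was applied to ICAM-1 ELISA signals from HUVEC in the 3C system, measured 24 h after compound addition.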

A short description of assay [17]: BSK_3C_TissueFactor: BioMAP Diversity Plus: 3C Assay for Tissue Factor Biomarker Activity (AID 2282997). Conditions: BioMAP 3C HUVEC, tissue factor biomarker readout; actives raise or lower the signal. A digest of the protocol: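 Tissue factor on primary human umbilical vein endothelium was read by ELISA 24 h after dosing, gain or loss relative to DMSO. Cytotoxicity ran alongside via SRB (0.1%, TCA-fixed, 560 nm).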

Records with an inconclusive call do not appear. Active and inactive are the calls of the source. How the source made its calls, unless noted: active means hit-call score of the fitted dose curve at least 0.9, where 1 is the maximum; inactive means score below 0.9.

Myc proto-oncogene protein (Homo sapiens), sequence (P01106 whole entry, looked up): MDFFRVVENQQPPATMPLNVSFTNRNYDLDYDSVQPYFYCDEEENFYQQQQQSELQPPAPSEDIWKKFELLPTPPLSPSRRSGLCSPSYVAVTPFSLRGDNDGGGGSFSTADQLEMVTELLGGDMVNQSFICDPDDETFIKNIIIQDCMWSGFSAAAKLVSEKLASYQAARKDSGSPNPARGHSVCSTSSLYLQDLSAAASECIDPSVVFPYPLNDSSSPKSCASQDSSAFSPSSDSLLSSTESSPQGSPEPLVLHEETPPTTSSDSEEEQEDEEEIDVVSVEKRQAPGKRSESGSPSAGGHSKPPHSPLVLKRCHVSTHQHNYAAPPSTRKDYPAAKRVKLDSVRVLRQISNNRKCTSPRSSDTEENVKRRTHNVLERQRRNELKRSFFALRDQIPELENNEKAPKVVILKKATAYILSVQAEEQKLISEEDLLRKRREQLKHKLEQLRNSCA
Peroxisome proliferator-activated receptor gamma (Homo sapiens), sequence (P37231 whole entry, looked up, the tested form may be a part): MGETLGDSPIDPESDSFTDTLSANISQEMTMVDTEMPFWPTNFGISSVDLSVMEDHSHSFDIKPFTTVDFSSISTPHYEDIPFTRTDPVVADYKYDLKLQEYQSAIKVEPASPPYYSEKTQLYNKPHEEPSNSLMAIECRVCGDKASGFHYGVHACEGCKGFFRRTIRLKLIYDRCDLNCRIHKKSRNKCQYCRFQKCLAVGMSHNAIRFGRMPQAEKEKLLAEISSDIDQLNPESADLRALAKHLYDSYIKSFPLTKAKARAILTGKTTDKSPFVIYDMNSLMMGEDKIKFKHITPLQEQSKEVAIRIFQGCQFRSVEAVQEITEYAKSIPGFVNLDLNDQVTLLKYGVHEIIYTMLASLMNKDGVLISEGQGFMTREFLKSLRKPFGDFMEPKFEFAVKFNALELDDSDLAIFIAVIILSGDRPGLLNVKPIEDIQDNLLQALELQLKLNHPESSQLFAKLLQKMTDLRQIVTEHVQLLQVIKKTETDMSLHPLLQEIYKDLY
human RAR-related Orphan Receptor gamma (RORg), RORC (gene 6097), sequence (P51449 whole entry, looked up, the tested form may be a part): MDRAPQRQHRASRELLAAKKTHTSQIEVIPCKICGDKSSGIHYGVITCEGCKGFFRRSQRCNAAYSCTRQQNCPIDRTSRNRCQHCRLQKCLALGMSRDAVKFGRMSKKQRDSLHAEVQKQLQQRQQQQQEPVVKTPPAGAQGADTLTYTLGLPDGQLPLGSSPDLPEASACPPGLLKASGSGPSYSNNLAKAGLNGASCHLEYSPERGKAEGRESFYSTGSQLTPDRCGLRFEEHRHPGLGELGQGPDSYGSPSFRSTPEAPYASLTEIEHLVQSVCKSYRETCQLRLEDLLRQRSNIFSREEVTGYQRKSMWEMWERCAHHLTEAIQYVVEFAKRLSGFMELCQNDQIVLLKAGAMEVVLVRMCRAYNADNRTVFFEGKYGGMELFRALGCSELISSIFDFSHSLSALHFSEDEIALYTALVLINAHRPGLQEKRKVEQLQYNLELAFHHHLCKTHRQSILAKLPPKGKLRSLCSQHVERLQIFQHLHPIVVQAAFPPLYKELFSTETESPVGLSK
human Peroxisome Proliferator-activated Receptor delta (PPARd), PPARD (gene 5467), sequence (Q03181 whole entry, looked up, the tested form may be a part): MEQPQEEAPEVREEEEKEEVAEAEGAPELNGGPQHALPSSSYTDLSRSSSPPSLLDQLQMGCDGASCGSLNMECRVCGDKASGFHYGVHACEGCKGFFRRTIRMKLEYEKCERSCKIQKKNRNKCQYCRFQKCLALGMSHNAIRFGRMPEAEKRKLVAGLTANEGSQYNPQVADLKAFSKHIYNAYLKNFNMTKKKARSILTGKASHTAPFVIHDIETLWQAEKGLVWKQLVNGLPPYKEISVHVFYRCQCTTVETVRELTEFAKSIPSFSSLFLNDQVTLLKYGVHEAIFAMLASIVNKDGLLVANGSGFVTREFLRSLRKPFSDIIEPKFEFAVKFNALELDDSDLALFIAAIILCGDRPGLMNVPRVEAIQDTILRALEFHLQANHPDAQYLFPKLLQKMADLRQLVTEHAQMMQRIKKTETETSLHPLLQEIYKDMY
human RAR-related Orphan Receptor beta (RORb), RORB (gene 6096), sequence (Q92753 whole entry, looked up, the tested form may be a part): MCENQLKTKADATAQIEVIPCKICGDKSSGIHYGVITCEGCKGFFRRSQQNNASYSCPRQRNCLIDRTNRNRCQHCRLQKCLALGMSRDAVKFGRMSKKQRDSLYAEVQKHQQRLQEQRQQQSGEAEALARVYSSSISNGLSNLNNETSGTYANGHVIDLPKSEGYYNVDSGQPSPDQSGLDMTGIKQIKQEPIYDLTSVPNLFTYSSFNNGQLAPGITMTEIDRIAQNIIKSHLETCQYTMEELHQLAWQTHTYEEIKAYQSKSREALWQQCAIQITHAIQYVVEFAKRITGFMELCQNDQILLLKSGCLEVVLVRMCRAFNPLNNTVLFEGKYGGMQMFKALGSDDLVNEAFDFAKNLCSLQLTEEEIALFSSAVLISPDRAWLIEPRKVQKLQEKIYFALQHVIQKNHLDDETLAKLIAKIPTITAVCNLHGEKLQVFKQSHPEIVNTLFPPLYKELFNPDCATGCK
human Peroxisome Proliferator-activated Receptor alpha (PPARa), PPARA (gene 5465), sequence (Q07869 whole entry, looked up, the tested form may be a part): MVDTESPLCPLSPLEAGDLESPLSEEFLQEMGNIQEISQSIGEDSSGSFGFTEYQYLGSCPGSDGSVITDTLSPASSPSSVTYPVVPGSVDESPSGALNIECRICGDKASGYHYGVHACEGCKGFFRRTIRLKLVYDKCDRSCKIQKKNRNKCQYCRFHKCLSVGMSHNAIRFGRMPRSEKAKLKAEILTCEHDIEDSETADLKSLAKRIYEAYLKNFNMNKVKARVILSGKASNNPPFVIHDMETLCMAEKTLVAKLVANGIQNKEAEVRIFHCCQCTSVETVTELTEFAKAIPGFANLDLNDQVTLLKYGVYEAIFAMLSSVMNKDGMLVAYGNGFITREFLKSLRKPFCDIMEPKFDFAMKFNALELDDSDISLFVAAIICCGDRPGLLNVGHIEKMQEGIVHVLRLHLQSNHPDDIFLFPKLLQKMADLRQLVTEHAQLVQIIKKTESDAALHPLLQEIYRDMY
Nuclear receptor subfamily 1 group I member 2 (Homo sapiens), sequence (O75469 whole entry, looked up, the tested form may be a part): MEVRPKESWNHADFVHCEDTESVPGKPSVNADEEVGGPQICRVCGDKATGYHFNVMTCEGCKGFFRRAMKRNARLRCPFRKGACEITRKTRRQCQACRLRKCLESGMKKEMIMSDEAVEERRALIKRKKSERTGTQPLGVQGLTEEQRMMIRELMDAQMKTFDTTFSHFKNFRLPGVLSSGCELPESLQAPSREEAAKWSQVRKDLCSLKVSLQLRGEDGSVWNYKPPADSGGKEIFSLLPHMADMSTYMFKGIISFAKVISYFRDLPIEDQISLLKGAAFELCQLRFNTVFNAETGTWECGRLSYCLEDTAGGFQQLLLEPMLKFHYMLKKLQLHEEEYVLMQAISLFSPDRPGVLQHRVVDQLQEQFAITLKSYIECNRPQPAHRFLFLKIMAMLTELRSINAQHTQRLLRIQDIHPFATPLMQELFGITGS

Usually AC50 stands for the midpoint of the concentration-response curve, whichever way the signal moves. Turning to `CCCCc1ccc(N)cc1`, the outcome in [1], in assay [2], in [3], in assay [5], in assay [6] and in [8] was inactive. In addition, the compound was classed as inactive in assay [9] and in assay [10]. The AC50 in [4] was 27.2 µM (active); in assay [7], 38.7 µM (active).
As to `CCCC(=O)c1cc(O)c(O)cc1O`, the compound was classed as inactive in [1], in assay [2], in assay [3], in assay [4], in [5] and in [6]. In addition, the compound was classed as inactive in assay [7], in assay [8], in assay [9] and in [11].
As to `CCc1ccc(C=O)cc1`, the outcome in [1], in [2], in assay [3], in assay [4], in assay [5] and in [6] was inactive. The result in [7], in assay [8], in assay [9] and in assay [10] was inactive.
On to `Cc1ccc(Nc2ccc(O)c3c2C(=O)c2ccccc2C3=O)cc1`, for which the call in [1], in assay [2], in [3], in [5], in [12] and in assay [13] was inactive. For the same compound, the result in assay [14], in [7], in assay [15], in assay [16] and in [9] was inactive. Further, the AC50 in assay [4] was 5.13 µM (active).
For the compound `CC1=CCC2C(C1)C2(C)C` (stereo not drawn), the compound was classed as inactive in assay [1], in [2], in assay [5], in assay [6], in assay [15] and in assay [11]. The AC50 in assay [3] was 49.1 µM (active); in assay [4] it was 48.8 µM (active); in assay [9], 10.7 µM (active).
Consider `O=C(Oc1ccccc1)c1ccc(O)cc1`, for which the compound was called inactive in [1], in assay [2], in [3], in assay [4], in assay [5] and in assay [7]. Moreover, the compound was called inactive in assay [15], in [8], in assay [9] and in assay [10].
As for `COC(C(=O)O)c1ccccc1` (stereo not drawn), the compound was called inactive in assay [1], in assay [2], in assay [3], in [4], in assay [5] and in assay [6]. Also, the compound was called inactive in assay [15], in [8] and in [9].
For `CC(C)OP(=O)(CP(=O)(OC(C)C)OC(C)C)OC(C)C`, the result in [1], in assay [2], in assay [3], in assay [4], in assay [5] and in [6] was inactive. In addition, the result in [15], in assay [8] and in assay [11] was inactive. Further, in assay [9], the AC50 was 3.27 µM (active).
In the case of `CCCCCCCCCCCCCCCCCC(=O)OCC(CC)CCCC` (stereo not drawn), the compound was called inactive in assay [1], in [2], in assay [3], in [4], in [5] and in [17]. Moreover, the result in assay [12], in assay [13], in assay [14], in assay [16] and in [10] was inactive.
Regarding `CO[Si](CCCn1c(=O)n(CCC[Si](OC)(OC)OC)c(=O)n(CCC[Si](OC)(OC)OC)c1=O)(OC)OC`, the compound was called inactive in assay [1], in assay [2], in assay [3], in assay [4], in assay [5] and in [6]. Further, the result in assay [8] and in assay [9] was inactive.
On to `C[C@]12CC[C@H]3[C@@H](CCC4=CC(=O)CC[C@@]43C)[C@@H]1CC[C@@H]2C(=O)CO`, for which the compound was called inactive in assay [1], in assay [2], in assay [3], in assay [4], in assay [5] and in [15]. Further, the result in assay [8] was inactive. The AC50 in assay [6] was 42.5 µM (active); in [9], 2.12 µM (active).
Consider `CC1(CO)CN(c2ccccc2)NC1=O` (stereo not drawn), for which the compound was called inactive in assay [1], in assay [2], in assay [3], in assay [4], in [5] and in assay [6]. The result in assay [15], in [8], in assay [9] and in assay [11] was inactive.
